Several values for one entry are separate records, joined by “and”; a condition that tells them apart may be missing. Equal entries are not always repeated. The whole screen tested about 320,000 compounds, of which about 1,900 (0.59%) were called active. No stated cut-off is given here; in the data, active means inhibition mostly above about 10% (no sharp cut-off); inactive means mostly below about 6.7%. This excerpt belongs to a sample that is enriched for actives.

The target of this assay is Protein LANA1 (Human herpesvirus 8 type P (isolate GK18)) (UniProt Q9QR71). The experiment in a line: blockers of LANA interaction with H2A/H2B – biochemical, FP readout, HTS, primary screen (AID 2629). The following applies: cell-free LANA-H2A/H2B peptide, fluorescence polarization, active compounds read high, concentration not given here. (In general: In fluorescence polarisation assays a small probe gives low polarisation when free and higher when bound to something large.)
Sequence of Protein LANA1 (Human herpesvirus 8 type P (isolate GK18)) (Q9QR71 whole entry, looked up): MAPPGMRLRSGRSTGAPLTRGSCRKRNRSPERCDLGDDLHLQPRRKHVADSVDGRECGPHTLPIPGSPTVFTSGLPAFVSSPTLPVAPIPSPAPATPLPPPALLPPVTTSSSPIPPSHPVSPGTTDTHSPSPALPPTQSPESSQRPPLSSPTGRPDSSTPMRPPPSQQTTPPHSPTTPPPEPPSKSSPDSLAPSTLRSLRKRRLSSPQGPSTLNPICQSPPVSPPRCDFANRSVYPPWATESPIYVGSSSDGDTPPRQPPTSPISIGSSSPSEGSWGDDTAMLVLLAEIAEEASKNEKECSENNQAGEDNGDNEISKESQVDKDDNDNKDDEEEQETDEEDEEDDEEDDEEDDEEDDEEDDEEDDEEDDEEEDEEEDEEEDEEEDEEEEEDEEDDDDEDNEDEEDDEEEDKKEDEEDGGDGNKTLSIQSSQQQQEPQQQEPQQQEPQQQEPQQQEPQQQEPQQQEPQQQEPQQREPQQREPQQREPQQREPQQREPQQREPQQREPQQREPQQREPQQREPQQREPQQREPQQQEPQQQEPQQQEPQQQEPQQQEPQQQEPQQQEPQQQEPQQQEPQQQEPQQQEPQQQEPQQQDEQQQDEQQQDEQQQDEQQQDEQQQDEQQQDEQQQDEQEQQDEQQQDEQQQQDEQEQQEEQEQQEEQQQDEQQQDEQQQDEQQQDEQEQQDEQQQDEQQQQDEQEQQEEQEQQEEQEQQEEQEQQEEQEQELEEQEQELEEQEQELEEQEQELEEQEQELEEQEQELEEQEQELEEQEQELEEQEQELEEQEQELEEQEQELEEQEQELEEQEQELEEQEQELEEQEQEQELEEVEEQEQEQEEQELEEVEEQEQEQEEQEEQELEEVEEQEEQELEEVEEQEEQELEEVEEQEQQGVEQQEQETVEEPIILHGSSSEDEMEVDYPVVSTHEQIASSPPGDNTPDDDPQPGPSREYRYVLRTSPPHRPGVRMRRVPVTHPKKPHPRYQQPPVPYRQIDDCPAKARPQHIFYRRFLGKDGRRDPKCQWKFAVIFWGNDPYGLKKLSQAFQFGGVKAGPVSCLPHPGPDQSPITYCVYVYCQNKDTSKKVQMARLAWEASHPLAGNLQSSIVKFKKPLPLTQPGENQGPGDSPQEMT
One may read the inhibition as the change of the read-out against control, counted positive when it falls. Regarding `Oc1ccc2ccc3cccc[n+]3c2c1`, the inhibition was 94.4% (active).
Turning to `CCOC(=O)Cn1c(-c2cccnc2Cl)nc2ccccc21`, the inhibition was 6.09% (inactive).
Consider `CCN1C(=O)C(CC(=O)Nc2cc(C)ccc2C)SC1=Nc1ccc(S(N)(=O)=O)cc1` (stereo not drawn), for which the inhibition was -5.5% (inactive).
Take `COc1ccc(F)cc1C(=O)C1CCCN(C(=O)CCc2ccccn2)C1` (stereo not drawn): the inhibition was -0.521% (inactive).
With `O=C(O)Cc1csc(-c2cccc(Oc3ccccc3)c2)n1`, the inhibition is -3.8% (inactive) and 4.18% (inactive).
For the molecule `COCc1ccc(C(=O)N2CCc3c([nH]c4ccccc34)C2c2ccccn2)s1` (stereo not drawn), the inhibition was 183% (active).
Consider `O=C(c1cn2ccccc2n1)N1CCc2c([nH]c3ccccc23)C1c1ccccn1` (stereo not drawn), for which the inhibition is 2.75% (inactive).
As to `CC(=O)c1cc(C#N)c(SCC(=O)C(C)(C)C)nc1C`, the inhibition is -1.09% (inactive).
For the molecule `C[C@H](CO)N1C[C@H](C)[C@@H](CN(C)S(=O)(=O)c2ccc(F)cc2)Oc2c(NC(=O)Nc3ccccc3)cccc2C1=O`, the inhibition is 14.5% (active).
For `Cn1c(=O)c(=O)n(C)c2cc(S(=O)(=O)NCCN3CCN(c4ccccc4F)CC3)ccc21`, the inhibition is 2.45% (inactive).
The same measure for `Cn1c(=O)[nH]c(=O)c2c1nc(NCCCn1ccnc1)n2Cc1cccc(Br)c1`: 17.2% (active); for `Cc1cc(C)c(C)c(S(=O)(=O)Nc2cccnc2)c1C`: -0.825% (inactive).
For `COC(=O)c1ccccc1OCC(=O)N1CCN(c2ccc(Cl)cc2)CC1` the value was 3.13% (inactive); for `C=CCN(C(=O)Cn1ncc2c1-c1cc(C)ccc1OC2)c1ccccc1`, -5.38% (inactive); for `O=CN1CCN(C(=O)c2ccc3c(c2)OCO3)CC1`, 39.6% (active).
For `COc1ccc(NC(=O)C2CCCN(S(=O)(=O)c3cccc4cccnc34)C2)cc1OC` (stereo not drawn), the inhibition is 2.61% (inactive).
Consider `CCOC(=O)N1CCN(CC(=O)Nc2ccc(F)cc2)CC1`, for which the inhibition is -4.74% (inactive).
On to `Oc1ccc(N2CCN(C(=S)NCc3ccccc3)CC2)cc1`, for which the inhibition is -0.124% (inactive).
As to `CCOC(=O)c1c(C)nc2c(c1C)c(=O)oc1ccccc12`, the inhibition is 1.54% (inactive).
Regarding `O=C(CSc1nc2ccccc2c(=O)n1CCCO)NC1CC1`, the inhibition was 635% [above what the read-out allows, likely interference] (active).
The same measure for `CC(C)(C)n1c(=O)[nH]c2c(c1=O)CCC2`: 23.6% (active); for `CC(C)CC(=O)Nc1cc(C(F)(F)F)ccc1N1CCOCC1`: 3.7% (inactive).
Turning to `CC(=O)Nc1ccc(S(=O)(=O)Nc2ccc(N3CCCCC3)cc2)cc1`, the inhibition is 0.693% (inactive).
The same measure for `Cc1cccn2c(=O)c3cc(C(=O)NC4CCCCC4)sc3nc12`: 32.6% (active).
Consider `CCC(=O)Nc1nnc(S(=O)(=O)N2CCCc3ccccc32)s1`, for which the inhibition was 3.1% (inactive).
Take `COc1ccc(C(=O)NC(=S)N2CCCCC2c2cccnc2)cc1OC` (stereo not drawn): the inhibition is -0.0544% (inactive).
With `COc1ccc(NC(=O)CSc2nc(N)c(-c3ccccc3)c(=O)[nH]2)cc1`, the inhibition was 12.1% (active).
`COc1ccccc1Oc1ccc(S(=O)(=O)Nc2cccnc2)cc1`: the inhibition is 2.24% (inactive).
As to `Cc1ccc(S(=O)(=O)NC[C@H]2O[C@@H](n3cnc4c(N)ncnc43)[C@H](O)[C@@H]2O)s1`, the inhibition is -71.8% (inactive).
Take `CN(CC(=O)NCCc1ccc(S(N)(=O)=O)cc1)CC(=O)Nc1ccc(Cl)cc1`: the inhibition is -9.65% (inactive).
Consider `Cc1ccc2cc(CCNC(=O)c3ccc4c(c3)OCO4)c(=O)[nH]c2c1`, for which the inhibition was -1.83% (inactive).
The same measure for `COc1cc(C(=S)N2CCOCC2)ccc1O`: 9.41% (inactive).
In the case of `Cc1ccc(CN(C(=O)c2sc3ccccc3c2Cl)C2CCS(=O)(=O)C2)cc1` (stereo not drawn), the inhibition is 2.69% (inactive).
As for `CCCCNC(=O)OCCSCCS(=O)(=O)c1ccc(Cl)cc1`, the inhibition was -3.62% (inactive).
For the molecule `Cc1cc(=O)n2nc(N3CCCC(C(=O)N4CCN(C)CC4)C3)sc2n1` (stereo not drawn), the inhibition was 0.763% (inactive).
`COc1ccc(Cl)cc1N(CC(=O)N/N=C/c1ccc(OCC(N)=O)cc1)S(C)(=O)=O`: the inhibition is 0.205% (inactive).
In the case of `CCN(CCCCOC(=O)c1ccc(OC)c(OC)c1)C(C)Cc1ccc(OC)cc1` (stereo not drawn), the inhibition was 8.66% (active).
The same measure for `O=C(CSc1nc2ccccc2c(=O)n1-c1ccccc1F)N1CCOCC1`: -5.04% (inactive).
Regarding `Cc1ccc(N/C(N)=N/c2nc(C(F)(F)F)cc(C(F)(F)F)n2)cc1`, the inhibition is 1.07% (inactive).
Turning to `Cc1cccn2c(=O)c(/C=C(\C#N)C(N)=O)c(N3CCCCCC3)nc12`, the inhibition was 6.27% (inactive).
Turning to `COc1ccc2c(C)cc3nnnn3c2c1`, the inhibition is 6.55% (inactive).
On to `O=C(/C=C/c1ccc(F)cc1)NC(=S)NNC(=O)c1cccnc1`, for which the inhibition is 1% (inactive).
As for `COc1ccc(CNc2nc3c(c(=O)[nH]c(=O)n3C)n2Cc2ccccc2)cc1`, the inhibition was 1.42% (inactive).
The same measure for `CCCCCCCCCCOC(=O)Cn1c(COc2ccc(C)cc2)[n+](C)c2ccccc21`: 15.8% (active).
For `COc1ccc(S(=O)(=O)Nc2cccc3c2O[C@H](CN(C)S(=O)(=O)c2ccc(OC)cc2)[C@@H](C)CN([C@H](C)CO)C3=O)cc1` the value was -1.79% (inactive).
For the molecule `CCC(C)c1ccc(NC(=S)NCc2ccccn2)cc1` (stereo not drawn), the inhibition was -1.48% (inactive).
For the molecule `O=C(Nc1ccccc1C(=O)N1CCCCCC1)c1ccccc1Cl`, the inhibition was -5% (inactive).
The same measure for `O=C(NC(CC(=O)N1CCN(c2ccccc2)CC1)c1ccccc1)c1ccccc1Cl` (stereo not drawn): 4.7% (inactive).
For `CC(OC(=O)c1ccc2noc(-c3ccccc3)c2c1)C(N)=O` (stereo not drawn) the value was -5.93% (inactive); for `O=C(Nc1ccncc1)c1ccc(Cl)c([N+](=O)[O-])c1`, -1.98% (inactive).
For the molecule `COC(=O)CSc1nc2ccccc2c(=O)n1Cc1ccccc1`, the inhibition is 2.39% (inactive).
Consider `COC(=O)c1ccc(S(=O)(=O)N2CCC(c3nc4ccccc4o3)CC2)cc1`, for which the inhibition is 1.89% (inactive).
Regarding `CSCCC(NS(=O)(=O)c1ccc(C)cc1)C(=O)N1CCCC1` (stereo not drawn), the inhibition is 10.1% (active).
The same measure for `Cn1c(=O)c2c(nc(NCCNC(=O)c3ccco3)n2Cc2ccccc2F)n(C)c1=O`: 0.914% (inactive); for `Cc1cccc(C(=O)NCC(=O)OCC(=O)N(C)CC(=O)Nc2ccccc2Cl)c1`: -3.61% (inactive); for `CCCCCCCCCCOC(=O)Cn1c(COc2cccc(OC)c2)[n+](C)c2ccccc21`: 6.12% (inactive).
Turning to `N#CCCn1ncc2ccccc21`, the inhibition is 4.72% (inactive).
In the case of `O=C(OCC(=O)N1CCOCC1)c1ccc2ccccc2c1`, the inhibition was -0.101% (inactive).
For `COCCCN1C(=O)C(=O)/C(=C(/O)c2ccc3c(c2)CC(C)O3)C1c1cccnc1` (stereo not drawn) the value was -6.56% (inactive) and -12.2% (inactive); for `CC(=O)Nc1cccc(NC(=O)c2c(-c3ccccc3)noc2C)c1`, 18.3% (active).
For `Cc1ccc(S(=O)(=O)NC(C(=O)N2CCOCCOCCOCCOCC2)c2ccccc2)cc1` (stereo not drawn), the inhibition was -3.32% (inactive).
`COc1ccc(C(=O)NC2CC2)cc1OC1CCN(Cc2cnn(C)c2)CC1`: the inhibition is 2.53% (inactive).
For `Cc1ccccc1-n1nc(C)c2cc(C(=O)NC3CC3)sc21`, the inhibition is 0.464% (inactive).
As for `COc1ccc(NC(=O)NNC(=O)COc2cc(C)c(Cl)c(C)c2)c(OC)c1`, the inhibition was -5.21% (inactive).
With `CCOc1ccc2nc(N(CCCN(C)C)C(=O)c3ccc(C(=O)c4ccccc4)cc3)sc2c1`, the inhibition was 2.47% (inactive).
With `CS(=O)(=O)N(Cc1ccccc1Cl)c1ccc(C(=O)NCc2cccnc2)cc1`, the inhibition is 3.45% (inactive).
Consider `Cc1noc(C)c1NC(=O)Nc1ccc2c(c1)C(=O)N([C@H](C)CO)C[C@H](C)[C@@H](CN(C)S(=O)(=O)c1cn(C)cn1)O2`, for which the inhibition was 546% [above what the read-out allows, likely interference] (active).
For `CCc1ccc(-c2nc(SCC(=O)NC3CCCC3)n[nH]2)cc1` the value was 1.39% (inactive).
Take `CCOC(=O)N1CCN(C(=O)Cn2cnc3ccccc3c2=O)CC1`: the inhibition is 3% (inactive).
For the molecule `O=C(CN1CCN(c2cccc(Cl)c2)CC1)Nc1ccc(S(=O)(=O)N2CCOCC2)cc1`, the inhibition was 145% (active).
In the case of `COc1ccc(C)cc1Nc1nc(C)nc2c1oc1ccccc12`, the inhibition is 3.52% (inactive).
With `COc1ccc(C(=O)NC2CC2)cc1OC1CCN(Cc2ccc(SC)cc2)CC1`, the inhibition was 12.2% (active).
For `CC(C)c1ccc(Nc2nnc(SCC(=O)c3nnc(-c4ccccc4)o3)s2)cc1` the value was -16.3% (inactive); for `Cc1ccc(NC(=O)CSCC(=O)Nc2sccc2C#N)cc1`, 1.52% (inactive).
Regarding `CCn1c(SCC(=O)NC2CCCC2)nnc1-c1ccoc1C`, the inhibition was -2.52% (inactive).
For `COc1ccc(OC)c(C(=O)c2coc3ccc(O)c(CN4CCOCC4)c23)c1` the value was -2.58% (inactive); for `O=C(Nc1cccnc1)c1ccc(Cl)c([N+](=O)[O-])c1`, -2.67% (inactive).
For `O=C(Nc1ccccc1)/C(=C\c1ccco1)NC(=O)c1ccco1` the value was 4.48% (inactive).

Values taken from PubChem BioAssay AID2629 (Broad Institute, 2010).
